Laboratory results taken from PubChem BioAssay AID602123 (The Scripps Research Institute Molecular Screening Center, 2011).
About 1,500 (0.42%) of roughly 360,000 compounds were called active. Cut-off read from the data, not from the text of the source: active = inhibition above about 13% (passing the limit was not always enough); inactive = the rest. The full list was thinned out, with actives kept by preference.

These compounds were tested against Lon protease (Escherichia coli (strain K12)) (UniProt P0A9M0) (assay: E. coli eLon protease inhibition – biochemical, fluorescence polarization, primary screen (AID 602123;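 note: 0% = enzyme with probe and DMSO and 100% = no enzyme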)). Settings: purified E. coli Lon protease, at 7.94 µM, stronger effect = higher value.
Lon protease (Escherichia coli (strain K12)), sequence (P0A9M0 whole entry, looked up): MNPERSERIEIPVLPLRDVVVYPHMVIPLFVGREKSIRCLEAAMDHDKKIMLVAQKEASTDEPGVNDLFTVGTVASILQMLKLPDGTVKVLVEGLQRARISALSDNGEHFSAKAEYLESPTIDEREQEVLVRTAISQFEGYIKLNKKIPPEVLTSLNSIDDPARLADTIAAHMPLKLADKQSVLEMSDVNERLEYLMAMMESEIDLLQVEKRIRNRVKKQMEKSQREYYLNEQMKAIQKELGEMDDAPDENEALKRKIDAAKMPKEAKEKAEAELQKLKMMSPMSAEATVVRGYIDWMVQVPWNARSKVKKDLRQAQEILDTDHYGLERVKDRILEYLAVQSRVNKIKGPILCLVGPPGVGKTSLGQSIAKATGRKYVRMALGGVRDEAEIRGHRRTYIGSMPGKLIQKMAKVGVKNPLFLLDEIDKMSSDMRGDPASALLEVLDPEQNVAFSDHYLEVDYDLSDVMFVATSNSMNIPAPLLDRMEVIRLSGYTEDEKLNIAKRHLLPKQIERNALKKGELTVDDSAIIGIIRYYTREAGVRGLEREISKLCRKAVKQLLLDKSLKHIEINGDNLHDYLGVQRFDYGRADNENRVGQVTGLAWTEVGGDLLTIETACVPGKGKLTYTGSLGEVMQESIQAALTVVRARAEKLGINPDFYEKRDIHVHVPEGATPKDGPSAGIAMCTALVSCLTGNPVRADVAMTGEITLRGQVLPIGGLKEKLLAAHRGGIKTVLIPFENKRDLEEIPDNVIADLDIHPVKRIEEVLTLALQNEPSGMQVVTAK

Structure (SMILES) | inhibition
COc1ccc(N(CC(=O)NC2CCCC2)C(=O)CS(=O)CC(=O)Nc2ccc3c(c2)OCO3)cc1 (configuration not stated) | 0.46% (inactive)
COCCn1c(N)c(NCc2ccccc2)c(=O)[nH]c1=O | 31.1% (active)
COc1ccc(C2C(C#N)=C(N)Oc3cc(N)ccc32)cc1OC (configuration not stated) | -24.5% (inactive)
O=C1C(Sc2cccc(F)c2)=C[C@@]2(O)CC[C@@H](O)[C@]1(Sc1cccc(F)c1)[C@H]2O | -1.25% (inactive)
Cc1cc(Br)cn2c(Cc3cccc(F)c3)c(-c3cccc(Br)c3)nc12 | -1.91% (inactive)
CC(C)N(C(=O)COC(=O)c1ccccc1C(=O)N1CCN(c2ccc(F)cc2)CC1)C(C)C | -12.1% (inactive)
CN(C)c1ccc(C2N(C)C(=O)c3ccccc3N2C)cc1 (configuration not stated) | -1.4% (inactive)
Clc1ccccc1CSc1nnc(-c2ccco2)c(-c2ccco2)n1 | 41.5% (active)
CN(Cc1cn(Cc2ccc(C(F)(F)F)cc2)nn1)C1CN(Cc2cn(Cc3ccc(C(F)(F)F)cc3)nn2)S(=O)(=O)C1 (configuration not stated) | 4.67% (inactive)
COc1ccc(-c2nc(CS(=O)CC(=O)NCc3ccccn3)c(C)o2)cc1 (configuration not stated) | 21.2% (active)
O=C(O)c1ccc(OCC2CCCO2)cc1 (configuration not stated) | -7.47% (inactive)
O=[N+]([O-])c1cccc(C=NN=Cc2ccccc2O)c1 | 0.97% (inactive)
O=C(COC(=O)c1ccccc1C(=O)N1CCN(c2ccccc2)CC1)NCc1ccccc1 | 23% (active)
Cc1ccc(C(=O)O)c(NC=O)c1OCc1ccccc1 | -0.93% (inactive)
O=C1c2cccc3c([N+](=O)[O-])ccc(c23)C(=O)N1CC1CCCO1 (configuration not stated) | 25.4% (active)
CN(C(=O)COC(=O)Cn1cnc2c1c(=O)n(C)c(=O)n2C)C1(C#N)CCCCC1 | -2.86% (inactive)
O=C(COC(=O)Cn1cnc2ccccc21)Nc1cccc2c1C(=O)c1ccccc1C2=O | 49.2% (active)
CCN(CC(=O)NCc1ccc(Cl)cc1)C(=O)CSc1ccccc1 | -3.84% (inactive)
CCOCCOCCC(C(=O)O)P(=O)(c1ccccc1)c1ccccc1 (configuration not stated) | 1.28% (inactive)
COc1cc2cc(CN(CCN3CCCC3)C(=O)Nc3ccccc3Cl)c(=O)[nH]c2cc1OC | -12.8% (inactive)
CCN(CC(=O)NCc1cccs1)C(=O)c1ccccc1F | -7.98% (inactive)
Cn1c(C(=O)OC(C(=O)NC2CCCCC2)c2ccccn2)cc2sccc21 (configuration not stated) | 2.24% (inactive)

Structure (SMILES) | inhibition
O=S(=O)(/N=C(/Nc1ccccc1)c1ccccc1)c1cccs1 | 5.92% (inactive)
CCCn1nc(C(=O)OCc2nc(N)nc(Nc3ccccc3C)n2)c2ccccc2c1=O | -13.7% (inactive)
COC(=O)CNS(=O)(=O)c1ccc(Cc2ccc(S(=O)(=O)NCC(=O)OC)cc2)cc1 | 5.06% (inactive)
Brc1ccc(C2=CC(c3ccco3)n3ncnc3N2)cc1 (configuration not stated) | 189% (active)
C/C(=N\NC(=O)c1ccc(C)cc1)C1C(=O)c2ccccc2C1=O | 3.32% (inactive)
O=c1oc2ccccc2c(CNc2ccccc2)c1[N+](=O)[O-] | -5.51% (inactive)
COc1ccc(CC(=O)N2N=C(C)CC2(O)C(F)(F)F)cc1 (configuration not stated) | -7.36% (inactive)
CNS(=O)(=O)c1ccc2c(c1)[nH]c(=S)n2C | 62.6% (active)
O=C(Nc1ccc(Br)cc1F)C1CC(=O)N(C2CCCCC2)C1 (configuration not stated) | -9.6% (inactive)
CC(C)N1CCC(=NNc2ccc([N+](=O)[O-])cc2S(=O)(=O)N2CCOCC2)CC1 | 1.91% (inactive)
CCOc1ccc(CCN2C(=S)N([C@@H](CC(C)C)CN3CCC[C@@H]3CN3C(=S)NC[C@@H]3Cc3ccc(O)cc3)C[C@@H]2Cc2ccc(O)cc2)cc1 | 1.84% (inactive)
CCC(C)(C)NC(=O)C(c1cccn1C)N(Cc1ccc(C)cc1)C(=O)Cn1nnc2ccccc21 (configuration not stated) | 0.29% (inactive)
O=C(Cc1ccc(S(=O)(=O)N2CCCC2)s1)NC1CCCCCC1 | -1.79% (inactive)
COCCNC(=O)CN(Cc1ccco1)C(=O)CCC(=O)Nc1nccs1 | -1.88% (inactive)
N#Cc1ccccc1Sc1ccccc1C(=O)OCC(=O)NC1CCCCC1 | -2.35% (inactive)
CC(=O)N1CC(C)c2scc(C)[n+]2-c2ccccc21 (configuration not stated) | 20.3% (inactive)
Cc1ccc(Cc2c(-c3ccco3)nc3ccc(Cl)cn23)cc1 | -7.56% (inactive)
Cc1ccc2nc(N3C(=O)C(O)=C(C(=O)c4ccco4)C3c3cccc(O)c3)sc2c1 (configuration not stated) | -1.95% (inactive)
O=C1CCN(CCCc2ccccc2)CCN1CCO | 1.45% (inactive)
O=C1c2ccccc2C(=O)c2c1cccc2N1CCN(Cc2ccccc2)CC1 | 5.59% (inactive)
COc1ccc(C)cc1NC(=O)CNCc1cccs1 | 5.01% (inactive)
CC1C(c2ccccc2)=[N+]([O-])C2(CCCC2)N1O (configuration not stated) | -2.56% (inactive)

Structure (SMILES) | inhibition
CC(NC(=S)Nc1ccc(S(N)(=O)=O)cc1)c1ccc2c(c1)OCO2 (configuration not stated) | 4.89% (inactive)
CCc1cc(=O)oc2cc(C)cc(OCC(=O)N3CCC[C@@H]3C(=O)O)c12 | 3.5% (inactive)
COc1ccc(Cl)cc1-n1c(C)cc(C(=O)OCC(=O)N2CC(=O)Nc3ccccc32)c1C | 7.08% (inactive)
COc1ccc(C(CC(=O)c2ccccc2)S(=O)(=O)c2ccccc2)cc1 (configuration not stated) | -2.33% (inactive)
CC1CC(=S)Nc2ccccc2N1Cc1ccccc1 (configuration not stated) | 6.5% (inactive)
COCC(C)NC(=O)CSc1nc2nn(-c3ccccc3)c(=O)c-2c2n1CCCCC2 (configuration not stated) | 8.05% (inactive)
COc1ccc(S(=O)(=O)N2CCOCC2)cc1NC(=O)Cc1c(F)cccc1Cl | 20.4% (active)
CSCCC(NS(=O)(=O)/C=C/c1ccccc1)C(=O)N1CCC(C)CC1 (configuration not stated) | -1.94% (inactive)
Cc1coc2c(O)cc3c(c12)OC1(N2CCCCC2)C(=O)NCCCC31 (configuration not stated) | 29.9% (active)
CCCC(=O)OCC(=O)Nc1cc(Cl)ccc1[N+](=O)[O-] | 5.89% (inactive)
CCCC(O)(CCC)C(=O)NN(C(=O)CCl)c1cccc(C)c1 | 12.8% (active)
CC1CN(Cc2nc3c(c(=O)n(C)c(=O)n3C)n2Cc2cccc(Cl)c2)CC(C)O1 (configuration not stated) | -2.4% (inactive)
COc1cc(NC(=O)Nc2ccc(C)cc2)cc([N+](=O)[O-])c1 | -13% (inactive)
COc1ccc(NC(=O)CC(NC(C)c2ccccc2)C(=O)O)cc1 (configuration not stated) | 1.2% (inactive)
Cc1cc2c(cc1C)[n+](C)cn2CC(O)COCC1CC=CCC1 (configuration not stated) | 4.81% (inactive)
COC(=O)C1=C(C(=O)c2ccc(C)cc2)C(c2ccccc2)n2nnnc2N1 (configuration not stated) | -7.42% (inactive)
CS(=O)(=O)N(C(=O)NC(=O)NC1CCS(=O)(=O)C1)C1CCCCC1 (configuration not stated) | -6.98% (inactive)
COc1cccc2c1C(=O)c1c(O)c3c(c(O)c1C2=O)CC(O)(C(C)=NNC(=O)c1ccc(Cl)c(Cl)c1)CC3OC1CC(N)C(O)C(C)O1 (configuration not stated) | 636% [above what the read-out allows, likely interference] (active)
C/C(=N\NC(=O)CCn1nc(C)cc1C)C(C)(C)C | -2.11% (inactive)
Oc1ccc2ccccc2c1N=Nc1nccs1 | 43.2% (active)
CC/C(C)=N/Nc1nc2sc3c(c2c(=O)[nH]1)CC(C)(C)OC3 | 20.9% (active)
COc1ccc(-c2nc(CS(=O)CC(=O)NCc3cccnc3)c(C)o2)cc1OC (configuration not stated) | -14.5% (inactive)

Structure (SMILES) | inhibition
COc1ccc(S(=O)(=O)N2CCOCC2)cc1NC(=O)CSc1cc(C)ccc1C | -9.45% (inactive)
Cc1ccc(S(=O)(=O)N2CCC(C(=O)OCC(=O)N(C)c3ccccc3)CC2)cc1C | -4.62% (inactive)
CCOCCCNS(=O)(=O)Cc1ccccc1 | 5.68% (inactive)
COc1cc([C@H](Cc2ccccc2)NC(C)=O)oc(=O)c1 | 17.6% (active)
COc1ncnc2c1N=C1CC(C)(C)CC(N)=C1S2 | 65.4% (active)
CC1Cc2cc(/C(O)=C3\C(=O)C(=O)N(Cc4cccnc4)C3c3ccccc3F)ccc2O1 (configuration not stated) | -8.03% (inactive)
O=C(C1=C(O)C(=O)N(Cc2ccccc2)C1c1cccnc1)c1ccco1 (configuration not stated) | -4.41% (inactive)
CC1(C)C(c2cccs2)=[N+]([O-])C2(CCCCC2=O)N1O (configuration not stated) | -3.06% (inactive)
O=C(Nc1ccc(F)c(Cl)c1)C1CCN(S(=O)(=O)c2cccnc2)CC1 | 1.53% (inactive)
CC(C)c1nc2sc3c(c2c(=O)n1N)CC(C)(C)OC3 | -4.29% (inactive)
CCN(CCCCOC(=O)c1ccc(OC)c(OC)c1)C(C)Cc1ccc(OC)cc1 (configuration not stated) | -2.66% (inactive)
CCCCC(O)(CCCC)C(=O)NN(C(=O)CCl)c1ccccc1 | -2.85% (inactive)
C/C(=N/NC(=O)CSc1ccccn1)c1ccc([N+](=O)[O-])cc1 | -0.59% (inactive)
COc1c(C(=O)N2CCCC2)ccc2ccccc12 | -2.3% (inactive)
O=C(CSc1n[nH]c(-c2cccnc2)n1)Nc1ccnc2ccccc12 | -1.63% (inactive)
COc1ccc(C(=O)NCC(c2ccco2)N2CCc3ccccc32)cc1OC (configuration not stated) | 4.85% (inactive)
O=C(C1CC1)N1N=C(c2ccc(Br)cc2)CC1(O)C(F)(F)F (configuration not stated) | -8.02% (inactive)
O=C(COC(=O)c1c2c(nc3ccccc13)CCCC2)c1ccc(Br)s1 | -4.86% (inactive)
O=C(C1CCN(S(=O)(=O)Cc2ccccc2)CC1)N1CCCc2ccccc21 | -0.35% (inactive)
O=C(CN1CCCSc2ccccc21)N1CCN(S(=O)(=O)c2ccccc2)CC1 | 4.26% (inactive)
Cc1cccc(-c2nnc(SCC(=O)O)n2Cc2ccccc2)c1 | -7.43% (inactive)
